# According to the supplement of paper PMC10646978:
# ± gives the standard deviation.
# Legend:
# Conditions in all cases: modulator concentration 10 µM
# [1] = test system: RAW-Dual (murine macrophage reporter line); assay: NF-kB reporter (SEAP) activity fold change vs agonist alone; higher = enhanced NF-kB activity
# Summary of the method: (§1)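 RAW-Dual murine macrophage reporter cells were seeded at 50 000 per well in 384-well plates and pre-incubated 1 hour at 37 °C with compound pin-transferred to 10 μM final. After 1 hour, a PRR agonist was added and cells incubated overnight. Supernatant NF-κB (SEAP, QUANTI-Blue, 620 nm absorbance) and IRF (Lucia luciferase, QUANTI-Luc, luminescence) signals were divided by the mean agonist-only control on the same plate to give fold change. Two replicate plates were averaged, with errors by propagation.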
# [2] = test system: RAW-Dual (murine macrophage reporter line); assay: IRF reporter (Lucia luciferase) activity fold change vs agonist alone; higher = enhanced IRF activity
# Summary of the method: as §1
# [3] = test system: RAW-Dual (murine macrophage reporter line); assay: viability score (confluency relative to resting cells, overnight) (fraction); higher = more viable, active = viable (0.7 or more)
# Summary of the method: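 RAW-Dual macrophages in 384-well plates were incubated overnight with compound, final concentration 10 μM. Confluency images from IncuCyte were processed in IncuCyte software into two masks covering all imaged wells. The viability score is each well's confluency relative to resting cells, and a compound met the cutoff when both masks exceeded 70% of resting cells.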
# [4] = agonist: CpG ODN 1826 0.5 ug/mL
SMILES,"NF-kB reporter [1, 4]",NF-kB reporter ([1]; agonist: LPS 0.1 ug/mL),NF-kB reporter ([1]; agonist: MPLA […]),IRF reporter ([2]; agonist: 3'3'-cGAMP 10 ug/mL),IRF reporter ([2]; agonist: LPS 0.1 ug/mL),IRF reporter ([2]; agonist: MPLA […]),viability score [3]
O=C(NN=Cc1c(O)ccc2ccccc12)c1ccccc1I,1.54 ± 0.47,1.11 ± 0.096,1.02 ± 0.099,0.847 ± 0.043,1.47 ± 0.15,1.55 ± 0.17,1 (active)
N[C@@H]1CONC1=O,0.988 ± 0.074,0.913 ± 0.14,0.959 ± 0.037,0.929 ± 0.092,1.05 ± 0.094,1.06 ± 0.082,1 (active)
c1cnn(-c2ccc(N=Nc3ccc(-n4cccn4)cc3)cc2)c1,0.939 ± 0.087,1.05 ± 0.083,0.966 ± 0.082,0.814 ± 0.037,1.09 ± 0.1,1.02 ± 0.12,0.996 (active)
O=C(NC1CCC(Oc2ncc(F)cn2)CC1)c1cccc(F)c1 (configuration not stated),0.976 ± 0.084,1.01 ± 0.079,0.913 ± 0.079,1.01 ± 0.064,1.08 ± 0.088,1.04 ± 0.27,1.01 (active)
C=CC(=O)Nc1cccc(Nc2nc(Nc3ccc(N4CCN(C(C)=O)CC4)cc3OC)ncc2C(F)(F)F)c1,0.634 ± 0.16,0.662 ± 0.035,0.977 ± 0.086,0.0805 ± 0.0073,0.438 ± 0.14,0.406 ± 0.04,0.926 (active)
C=C1CCN([C@H](C)[C@](O)(Cn2cncn2)c2ccc(F)cc2F)CC1,1.21 ± 0.12,0.941 ± 0.11,0.986 ± 0.095,1.19 ± 0.054,1.73 ± 0.16,1.3 ± 0.15,0.134 (inactive)
COc1cc2c(cc1OC)C(=O)C(CC1CCN(Cc3ccccc3)CC1)C2.Cl (configuration not stated),0.127 ± 0.011,0.947 ± 0.072,1.46 ± 0.14,0.791 ± 0.067,1.15 ± 0.25,1.29 ± 0.22,0.959 (active)
O=C1NC(=O)C(=Cc2ccc(-c3cccc(Cl)c3)o2)S1,0.774 ± 0.36,0.761 ± 0.064,0.776 ± 0.064,0.747 ± 0.032,1.13 ± 0.14,1.2 ± 0.16,0.943 (active)
O=C(NCC(O)Cc1ccccc1)Nc1ccc(F)cc1 (configuration not stated),0.893 ± 0.096,0.969 ± 0.077,1.08 ± 0.064,1.04 ± 0.048,1.28 ± 0.3,1.36 ± 0.37,0.971 (active)
Br.COc1ccc(C2=NN(c3nc(-c4ccc(OC)c(F)c4)cs3)C(c3ccc(OC)cc3)C2)cc1 (configuration not stated),0.964 ± 0.068,0.997 ± 0.11,0.914 ± 0.1,0.805 ± 0.071,1.22 ± 0.08,1.05 ± 0.39,1.01 (active)
Cc1cc(OC2CN(C(=O)Cn3nnc4ccccc43)C2)cc(=O)n1C1CC1,1.14 ± 0.08,1.05 ± 0.11,1.02 ± 0.044,0.97 ± 0.044,0.99 ± 0.07,0.973 ± 0.15,0.997 (active)
Cc1cccc(NC(=O)Cc2nnc(NC(=O)Nc3ccc(F)cc3)s2)c1,1.02 ± 0.11,1.03 ± 0.059,0.917 ± 0.055,1 ± 0.051,1.53 ± 0.12,1.11 ± 0.15,1.01 (active)
CCC(=O)Nc1ccc(S(=O)(=O)N2CCC(Oc3ncnc(CC)c3F)C2)c(C)c1 (configuration not stated),1 ± 0.043,1.06 ± 0.087,1.2 ± 0.083,0.919 ± 0.055,1.24 ± 0.21,1.34 ± 0.4,0.992 (active)
COc1cc(C=NNC(=O)CSc2ccccn2)cc(Cl)c1O,1.16 ± 0.073,1.02 ± 0.15,0.953 ± 0.026,1.04 ± 0.042,0.95 ± 0.12,0.94 ± 0.18,1 (active)
C=Cc1c(C)c2cc3nc(cc4[nH]c(cc5nc(cc1[nH]2)C(C)=C5CCC(=O)O)c(CCC(=O)OC)c4C)[C@@]1(C)C3=CC=C(C(=O)OC)[C@H]1C(=O)OC,0.419 ± 0.077,0.077 ± 0.012,0.123 ± 0.0057,0.0175 ± 0.0038,0.0424 ± 0.018,0.0518 ± 0.015,0.344 (inactive)
CCOC(=O)C1=C(C)OC(N)=C(C#N)C1c1ccc(O)c(OCC)c1 (configuration not stated),1.19 ± 0.075,1.04 ± 0.064,1.07 ± 0.099,0.939 ± 0.038,1.31 ± 0.12,1.16 ± 0.11,1.01 (active)
COc1ccc(C=NNC(=O)CSc2nnc(-c3ccncc3)n2-c2ccccc2)cc1OC,1.05 ± 0.12,1 ± 0.1,0.962 ± 0.034,0.954 ± 0.05,1.04 ± 0.07,1.01 ± 0.12,0.998 (active)
CC(=O)NO,0.863 ± 0.12,0.93 ± 0.071,0.953 ± 0.053,0.834 ± 0.068,0.901 ± 0.15,0.977 ± 0.092,1 (active)
CC1CCN(c2ccc(-c3ccc(NC(=O)c4ccc5ncsc5c4)cc3)nn2)CC1,0.914 ± 0.039,0.98 ± 0.078,1.02 ± 0.057,0.967 ± 0.045,1.09 ± 0.12,1.17 ± 0.23,0.986 (active)
CCN(CC)C(=O)N1CCN(C)CC1.O=C(O)CC(O)(CC(=O)O)C(=O)O,1.04 ± 0.19,0.975 ± 0.18,0.92 ± 0.065,0.895 ± 0.057,1.23 ± 0.23,1.16 ± 0.27,0.995 (active)
O=C(COc1ccccc1)N1CCCC1Cn1nccn1 (configuration not stated),0.962 ± 0.09,0.951 ± 0.077,0.923 ± 0.1,0.904 ± 0.049,1.17 ± 0.1,1.06 ± 0.25,0.975 (active)
COc1ccc2cc(Br)ccc2c1CC(N)=O,1.09 ± 0.086,1.07 ± 0.12,1.04 ± 0.046,0.89 ± 0.13,1.07 ± 0.072,0.961 ± 0.14,0.968 (active)
CC(C)(C)c1nc(-c2cccc(NS(=O)(=O)c3c(F)cccc3F)c2F)c(-c2ccnc(N)n2)s1,2.41 ± 0.12,1.77 ± 0.14,2.36 ± 0.1,0.67 ± 0.079,0.818 ± 0.071,1.1 ± 0.2,0.763 (active)
Cl.O=C1c2cccc3c2C(CCC3)CN1C1CN2CCC1CC2 (configuration not stated),0.77 ± 0.21,0.704 ± 0.044,0.825 ± 0.058,0.557 ± 0.035,0.718 ± 0.086,0.924 ± 0.14,0.987 (active)
COc1ccc(Br)c(C(=O)N2CCOCC2CO)c1 (configuration not stated),0.922 ± 0.049,0.963 ± 0.095,1.03 ± 0.071,0.997 ± 0.098,1.36 ± 0.26,1.52 ± 0.51,0.951 (active)
O=C(NC1CCC(F)(F)CC1)c1cc(Br)cs1,1.13 ± 0.064,0.996 ± 0.075,0.984 ± 0.04,0.833 ± 0.051,1.04 ± 0.052,1.03 ± 0.15,0.999 (active)
